{
  "source": "paper PMC12670160",
  "about": "“A drug-repurposing screen of FDA- and EMA-approved drugs identifies two NF-κB inhibitors active against eumycetoma” (Journal of Antimicrobial Chemotherapy, 2025)",
  "data": [
    {"tested_on": "M. mycetomatis strain mm55", "set-up": "species or system Madurella mycetomatis MM55 hyphae; CellTiter-Glo 3D luminescence viability of fungal hyphae, single-point 2 uM library screen, per cent of growth control", "conditions": "primary screen, metabolic activity vs growth control; 96 h, 2 µM; inhibitor", "experimental": "To determine the in vitro susceptibility of M. mycetomatis to the compounds, a hyphal inoculum was prepared as described elsewhere.[19] This M. mycetomatis hyphal suspension (60 µL) was added to each of the wells in the 384-well plate, leading to a final testing concentration of 2 µM per compound. Each plate also contained a growth control (60 µL of M. mycetomatis hyphal suspension, plus 0.6 µL of DMSO) and a negative control (60 µL of culture medium, plus 0.6 µL of DMSO). Plates were then incubated for 4 days at 37°C, after which 30 µL of CellTiter-Glo 3D Cell Viability reagent was added to every well.[19] After 25 min of incubation at room temperature, the luminescence was measured with a CytoFluor Series 4000 luminometer (PerSeptive Biosystems, Framingham, MA, USA). To determine the metabolic activity, the following formula was used: where, GC is growth control and NC is negative control. The luminescence measured for the GC is considered as 100% metabolic activity. The luminescence for the NC is considered as 0% metabolic activity. […] The Oncode Drug Repurposing library was based on the drug repurposing library from the Drug Repurposing Hub of the Broad Institute and recreated by the Oncode institute.[13] The library contained 5631 drugs.[18] […]", "units": {"% viability": "%"}, "values": [
      {"smiles": "C[N+]1(C)CCc2cc3c(cc2[C@H]1[C@@H]1OC(=O)c2c1ccc1c2OCO1)OCO3", "note": "[ONC0000006, bicucullinemethochloride]", "% viability": 85.19},
      {"smiles": "C[C@]12CC[C@@H]3c4ccc(OC(=O)N(CCCl)CCCl)cc4CC[C@H]3[C@@H]1CC[C@@H]2OP(=O)(O)O", "note": "[ONC0003506, estramustine phosphatena]", "% viability": 76.07}
    ]}
  ]
}
